Laboratory results taken from PubChem BioAssay.
The source made the active and inactive calls.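 How the source made its calls, unless noted: active means compound whose remaining NAD level is above about 45 nM (limit read from the data); inactive means the rest.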

These compounds were tested against NAD(+) hydrolase SARM1 (Homo sapiens) (UniProt Q6SZW1) (assay: SARM1 TIR NADase inhibitors, cell lysate, NAD-Glo luminescence (AID 1508614;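 further: higher remaining NAD means stronger inhibition of SARM1 NADase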)). Details: SAM-TIR HEK293T lysate NADase, at 1 µM, active compounds read high.
Sequence of NAD(+) hydrolase SARM1 (Homo sapiens) (Q6SZW1 whole entry, looked up): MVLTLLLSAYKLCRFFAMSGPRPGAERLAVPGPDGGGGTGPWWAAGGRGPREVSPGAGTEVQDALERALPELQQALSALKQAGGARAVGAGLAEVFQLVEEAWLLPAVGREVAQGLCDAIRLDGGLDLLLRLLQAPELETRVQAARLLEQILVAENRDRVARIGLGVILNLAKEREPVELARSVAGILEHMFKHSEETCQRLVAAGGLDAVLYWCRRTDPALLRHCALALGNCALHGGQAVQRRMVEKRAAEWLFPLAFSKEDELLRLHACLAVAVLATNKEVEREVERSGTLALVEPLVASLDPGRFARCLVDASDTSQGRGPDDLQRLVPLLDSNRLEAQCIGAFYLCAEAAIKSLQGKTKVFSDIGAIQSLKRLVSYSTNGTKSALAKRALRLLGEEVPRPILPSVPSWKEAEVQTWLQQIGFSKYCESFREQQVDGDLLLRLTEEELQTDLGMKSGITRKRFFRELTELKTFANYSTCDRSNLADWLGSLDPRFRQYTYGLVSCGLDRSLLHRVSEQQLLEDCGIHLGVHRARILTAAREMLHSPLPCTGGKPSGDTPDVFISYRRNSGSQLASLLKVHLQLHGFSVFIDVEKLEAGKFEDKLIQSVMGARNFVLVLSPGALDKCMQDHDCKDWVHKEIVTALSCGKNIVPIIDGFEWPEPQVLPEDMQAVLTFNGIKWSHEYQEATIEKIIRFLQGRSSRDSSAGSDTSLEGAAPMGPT

Structure (SMILES)	remaining NAD
C[N+]1([O-])[C@@H]2CC[C@H]1CC(OC(=O)C(CO)c1ccccc1)C2 (stereo not given in full)	10 nM (inactive)
CC(N)C(O)c1ccccc1 (stereo not given)	10 nM (inactive)
NC(=O)C[S@@](=O)C(c1ccccc1)c1ccccc1	10 nM (inactive)
CCN1C[C@]2(COC)[C@H](O)C[C@H](OC)[C@]34C1[C@H]([C@H](OC)[C@H]23)[C@]1(OC(C)=O)[C@H]2[C@@H](OC(=O)c3ccccc3)[C@](O)(C[C@H]24)[C@@H](OC)[C@@H]1O	10 nM (inactive)
CC(=O)[C@H]1CC[C@H]2[C@@H]3CC[C@@H]4C[C@H](O)CC[C@]4(C)[C@H]3CC[C@]12C	10 nM (inactive)
C=C[C@H]1CN2CC[C@H]1C[C@H]2[C@H](OC(=O)OCC)c1ccnc2ccc(OC)cc12	10 nM (inactive)
CN1C2CC(OC(=O)C(CO)c3ccccc3)CC1C(O)C2 (stereo not given)	10 nM (inactive)
C=CCNCCCCCCCCCC (tested in a mixture with another compound)	10 nM (inactive)
CC[C@@H](c1cccc(O)c1)[C@@H](C)CN(C)C	10 nM (inactive)
COc1ccc(O)c(C(C)(C)C)c1	10 nM (inactive)
CC[C@H]1[C@@H]2C[C@H]3[C@@H]4N(C)c5ccccc5[C@]45C[C@@H]([C@H]2[C@H]5O)N3[C@@H]1O	10 nM (inactive)
O=c1nc(O)n(Cl)c(=O)n1Cl	10 nM (inactive)
OC[C@@H](O)[C@H]1O[C@@H]2O[C@H](C(Cl)(Cl)Cl)O[C@@H]2[C@H]1O	10 nM (inactive)
O=C(NN=Cc1ccc([N+](=O)[O-])o1)c1cc([N+](=O)[O-])cc([N+](=O)[O-])c1O	10 nM (inactive)

Each compound was assayed against Mitogen-activated protein kinase 7 (Homo sapiens) (UniProt Q13164) (assay: ERK5 transactivation activators in reporter cells, primary screen, cell-based, HTS (AID 1508626;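 active means luciferase signal above three times the same-plate solvent-only control wells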;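 further: luciferase driven by Gal4-ERK5 fusion binding five Gal4 sites before minimal TATA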)). Details: HeLa Gal4-ERK5 transactivation, 18 h, at 5 µM, active compounds read high.
Sequence of Mitogen-activated protein kinase 7 (Homo sapiens) (Q13164 whole entry, looked up, the tested form may be a part): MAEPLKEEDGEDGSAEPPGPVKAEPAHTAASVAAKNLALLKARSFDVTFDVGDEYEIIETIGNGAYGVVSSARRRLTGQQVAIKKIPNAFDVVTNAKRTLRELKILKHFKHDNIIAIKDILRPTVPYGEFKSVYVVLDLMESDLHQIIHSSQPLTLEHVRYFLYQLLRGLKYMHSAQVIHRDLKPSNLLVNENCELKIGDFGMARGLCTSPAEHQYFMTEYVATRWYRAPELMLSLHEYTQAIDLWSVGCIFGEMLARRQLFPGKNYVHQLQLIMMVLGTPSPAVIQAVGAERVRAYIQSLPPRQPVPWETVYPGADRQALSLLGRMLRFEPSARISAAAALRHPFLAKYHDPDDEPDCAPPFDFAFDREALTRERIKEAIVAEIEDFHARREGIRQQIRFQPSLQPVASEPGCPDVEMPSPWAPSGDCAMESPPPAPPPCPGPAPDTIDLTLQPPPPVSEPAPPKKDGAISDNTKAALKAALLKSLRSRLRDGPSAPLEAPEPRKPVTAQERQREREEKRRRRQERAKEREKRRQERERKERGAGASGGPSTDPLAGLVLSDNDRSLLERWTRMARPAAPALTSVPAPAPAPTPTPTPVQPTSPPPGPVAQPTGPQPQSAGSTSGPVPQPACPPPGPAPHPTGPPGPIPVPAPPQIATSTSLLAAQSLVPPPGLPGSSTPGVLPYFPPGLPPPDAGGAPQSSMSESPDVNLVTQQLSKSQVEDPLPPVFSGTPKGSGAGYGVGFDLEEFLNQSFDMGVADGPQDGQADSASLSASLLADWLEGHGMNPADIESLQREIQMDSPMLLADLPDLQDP

Structure (SMILES)	luciferase signal
CC(=O)O[C@H]1C(=O)[C@@]2(C)[C@H]([C@H](OC(=O)c3ccccc3)[C@]3(O)C[C@H](O)C(C)=C1C3(C)C)[C@]1(OC(C)=O)CO[C@@H]1C[C@@H]2O	136 AU (inactive)
CN(CC[C@H](N)CC(=O)N[C@H]1C=C[C@H](n2ccc(N)nc2=O)O[C@@H]1C(=O)O)C(=N)N	80 AU (inactive)
CC(C)[C@@H]1NC(=O)[C@H](C)OC(=O)[C@@H](C(C)C)NC(=O)[C@@H](C(C)C)OC(=O)[C@H](C(C)C)NC(=O)[C@H](C)OC(=O)[C@@H](C(C)C)NC(=O)[C@@H](C(C)C)OC(=O)[C@H](C(C)C)NC(=O)[C@H](C)OC(=O)[C@@H](C(C)C)NC(=O)[C@@H](C(C)C)OC1=O	36 AU (inactive)
C[N+]12CC[C@@]34c5ccccc5N5C(=O)CC6OCC=C(C1)[C@H](CC32)[C@@H]6C54 (stereo not given in full)	140 AU (inactive)
C[C@@H]1CC[C@@]2(OC1)O[C@H]1[C@@H](O)[C@H]3[C@@H]4CC[C@H]5C[C@@H](O[C@@H]6O[C@H](CO)[C@H](O[C@@H]7O[C@H](CO)[C@@H](O)[C@H](O[C@@H]8OC[C@@H](O)[C@H](O)[C@H]8O)[C@H]7O[C@@H]7O[C@H](CO)[C@H](O)[C@H](O[C@@H]8O[C@H](CO)[C@@H](O)[C@H](O)[C@H]8O)[C@H]7O)[C@H](O)[C@H]6O)[C@H](O)C[C@]5(C)[C@H]4CC[C@]3(C)[C@H]1[C@@H]2C	48 AU (inactive)
CCN1C[C@]2(COC)[C@H](O)C[C@H](OC)[C@]34C1[C@H]([C@H](OC)[C@H]23)[C@]1(OC(C)=O)[C@H]2[C@@H](OC(=O)c3ccccc3)[C@](O)(C[C@H]24)[C@@H](OC)[C@@H]1O	16 AU (inactive)
CN[C@@H]1[C@@H](O)[C@@H](O[C@@H]2[C@@H](O)[C@H](O[C@H]3O[C@H]([C@@H](C)O)[C@@H](O)[C@H](O)[C@H]3N)[C@@H](N)C[C@H]2N)OC[C@]1(C)O	52 AU (inactive)
CC[C@]12C=CCN3CC[C@@]4(c5ccc(OC)cc5N(C)[C@H]4[C@@](O)(C(=O)OC)[C@@H]1OC(C)=O)[C@@H]32	44 AU (inactive)
COc1cc([C@@H]2c3cc4c(cc3[C@@H](O)[C@H]3COC(=O)[C@H]23)OCO4)cc(OC)c1O	72 AU (inactive)
COC(=O)C1=CO[C@@H](C)[C@@H]2CN3CC[C@@]4(C(=O)Nc5ccccc54)[C@H]3C[C@H]12	32 AU (inactive)
C[C@@H]1O[C@@H](O[C@H]2CC[C@]3(C=O)[C@H]4CC[C@]5(C)[C@@H](C6=CC(=O)OC6)CC[C@]5(O)[C@@H]4CC[C@]3(O)C2)[C@H](O)[C@H](O)[C@H]1O	4 AU (inactive)
